Measurements reported in PubChem BioAssay (NCI).
Compounds without any hit were thinned out: in the full panel of roughly 83,000, 20% have a hit.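 Values shown are percent growth following 48 h exposure of cells in 96-well plates to a single concentration of compound; below 10 was considered active.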 A number with no mark means an inactive call. The source made the active and inactive calls.

Tests used:
Assay in all cases: NCI-60 one-dose screen, 48 h (100 = growth as untreated, 0 = no growth, -100 = all killed)
Settings in all cases: 10 µM unless noted
EKVX NSCLC = test system: EKVX NSCLC
SN12C renal = test system: SN12C renal
UO-31 renal = test system: UO-31 renal
TK-10 renal = test system: TK-10 renal
ACHN renal = test system: ACHN renal
CAKI-1 renal = test system: CAKI-1 renal
CCRF-CEM leukemia = test system: CCRF-CEM leukemia
MOLT-4 leukemia = test system: MOLT-4 leukemia
A498 renal = test system: A498 renal

Structure (SMILES) | growth (EKVX NSCLC) | growth (SN12C renal) | growth (UO-31 renal) | growth (TK-10 renal) | growth (ACHN renal) | growth (CAKI-1 renal) | growth (CCRF-CEM leukemia) | growth (MOLT-4 leukemia) | growth (A498 renal)
CCCCCCOc1ccc(/C=N/Nc2cc(C)nc3ccc(Br)cc23)cc1 | -21.2% (active) | -88.9% (active) | -97.5% (active) | -85.7% (active) | -98.3% (active) | -72.4% (active) | -23.3% (active) | -51.4% (active) | –
CC(C)(C)OC(=O)N1C/C(=C\c2ccoc2)C(=O)/C(=C/c2ccoc2)C1 | 102% | 97.8% | 74.2% | 94.8% | 99.6% | 82.5% | 16.5% | 76.1% | 74.1%
CCC(=O)c1ccc(O)c(OC)c1 | 114% | 94.9% | 101% | 99.2% | 103% | 100% | 91% | 101% | –
COc1cc(-c2nc3sccn3c2-c2ccnc(NCCNS(=O)(=O)c3ccc(F)cc3)n2)ccc1F | 23.6% | 15.1% | -11.1% (active) | 20.2% | 0.0766% (active) | 8.83% (active) | 2.47% (active) | -15.4% (active) | 22.5%
CCCCN(CCCC)CCc1c(C)cc(C)c(CCN(CCCC)CCCC)c1O | 14.4% | 22.9% | 28.4% | 37.4% | 29.3% | 39.7% | 26.6% | 16.2% | –
O=c1nc2n(nc1/C=C/c1ccco1)CC(c1ccc(Cl)cc1)=NN2 | 72.1% | 136% | 64% | 104% | 122% | 94% | 98% | 84.2% | 107%
COC(=O)Nc1nc2ccc(C(=O)c3cccc(I)c3)cc2[nH]1 | 29.9% | 23.3% | 28.8% | 42.4% | 17.5% | 5.37% (active) | 5.32% (active) | 19.1% | -15.3% (active)
C/C(=C(/c1ccccc1)c1ccc(OCC(O)CN2CCOCC2)cc1)c1ccccc1 (centres undefined) | 96.6% | 88.3% | 73.7% | 94.3% | 98.8% | 80.1% | 80.4% | 61.5% | 91.6%
O=C1Nc2cc(-c3ccncc3)ccc2/C1=C/c1ccc[nH]1 | 46.9% | 99.5% | 73.7% | 95.7% | 54% | 87.9% | – | 96.4% | –
COc1ccc(NC(=O)c2sc3nc(C)c(C(O)c4ccc(OC)cc4)cc3c2N)cc1 (centres undefined) | 47.9% | 33% | 20.6% | 60.7% | 36.3% | 30.4% | – | 15.8% | 12.6%
